The whole screen tested about 6,900 compounds, of which fewer than 10 were called active. Calls come from the whole dose curve; as a rule, active = well fitted curve in the direction sought with a large enough effect; inconclusive = small, poorly fitted or top-dose-only effect, or another doubt; inactive = no such curve, though single readings can be large or run the other way. Not all results are given here.
Target: Metallo-beta-lactamase type 2 (Klebsiella pneumoniae) (UniProt C7C422)
Assay: qHTS to identify inhibitors of the New Delhi Metallo-beta-lactamase (NDM): primary screen against the NCATS Gemini Collection
Conditions: NDM-1 enzyme, meropenem hydrolysis, absorbance 300 nm; series mostly up to 38.4 µM
Source text: Assay Submitter (PI): James Inglese Ph.D., Patricia Dranchak Ph.D., Mahesh Aitha Ph.D. Assay Development and Screening Technology Laboratory (ADST) National Center for Advancing Translational Sciences (NCATS), Rockville, MD National Institute of Health (NIH), Bethesda, Maryland The metallo-beta-lactamases (MBL) are a main antibiotic resistance mechanism evolved by bacteria. There is an urgent clinical need for MBL inhibitors to mitigate this growing threat. To support a machine-based learning study, qHTS has been used to experimentally test inhibitors identified by prediction tools.
PROTOCOL TABLE (as described by Inglese et al., 2007) SEQUENCE No. (e.g., 1, 2, 3, etc.); […] (e.g., enzyme, Incubation, Reagent, etc.); VALUE; DESCRIPTION 1; NDM-1; 4 uL of 3 nM enzyme [2 nM final] in 50 mM HEPES (pH 7.0), 1 uM […], 0.01% Tween20; Use BioRaptr to dispense into Aurora black, clear bottom low base 1536-well plates 2; Compounds; 23 nL; Use Pin Tool (Wako) to transfer DMSO control and library compounds in DMSO 3; Incubate; >30 min 4; Reagent; 2 uL of 150 uM meropenem [50 uM final] 5; Incubate; 30 min. 6; Detector; Absorbance at 300 nm (bandwidth = 5 nm, 25 flashes/well) on Tecan Infinity NOTES (numbers refer to sequence above) 1; Column 1 of each plate received assay buffer without enzyme and columns 2-48 received enzyme for a final assay concentration of 2 nM. 2; Control plate contained DMSO in columns 1, 2, 3, and 4. 3; Compound interaction with enzyme. 4; Meropenem substrate was prepared in the same assay buffer as step 1 for a final assay concentration of 50 uM and added to all wells across the assay plates. 5; Substrate interaction with enzyme, plateau phase of kinetics. 6; Default reader settings were applied for absorbance read at 300 nm, bandwidth = 5 nm, 25 flashes/well. References: Inglese J, Shamu CE, Guy RK. 2007. Reporting data from high-throughput screening of small-molecule libraries. Nat Chem Biol. doi:10.1038/nchembio0807-438 Yasgar A, Shinn P, Jadhav A, Auld D, Michael S, Zheng W, Austin CP, Inglese J, Simeonov A. 2008. Compound Management for Quantitative High-Throughput Screening. J Lab Autom 13:79 - 89. doi:10.1016/j.jala.2007.12.004

Metallo-beta-lactamase type 2 (Klebsiella pneumoniae), sequence (C7C422 whole entry, looked up): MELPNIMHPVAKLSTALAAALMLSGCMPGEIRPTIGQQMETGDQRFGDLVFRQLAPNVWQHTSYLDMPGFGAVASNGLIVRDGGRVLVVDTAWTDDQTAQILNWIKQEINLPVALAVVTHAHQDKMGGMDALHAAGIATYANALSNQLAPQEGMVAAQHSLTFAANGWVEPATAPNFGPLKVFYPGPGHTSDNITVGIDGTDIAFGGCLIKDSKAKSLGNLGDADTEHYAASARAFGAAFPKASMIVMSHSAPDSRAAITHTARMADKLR

SMILES	outcome
N#Cc1ccccc1-c1cc2c(ccn2Cc2ccncc2)c(N2CCOCC2)n1	inactive
COc1cc(CC2(CCC(=O)N3CCC(Oc4cccc(F)c4)CC3)CCC(=O)N2)ccc1F (stereo not drawn)	inactive
CN1CCN([C@H]2[C@@H]3OC[C@@H](O3)[C@@H](NCc3ccc(-c4ccccc4)cc3)[C@@H]2O)CC1	inactive
CC(C)(C)c1nc(C(=O)NCc2cccnc2)n2ccccc12	inactive
CN1CCN(C(=O)c2cncc(N[C@H]3C[C@@H]4OCC[C@H]34)n2)CC1	inactive
COc1ccc(C(=O)N2CCC3(CCC3OC)CC2)cn1 (stereo not drawn)	inactive
CCC1(N2CCN(S(=O)(=O)c3cccs3)CC2)CCN(S(C)(=O)=O)C1 (stereo not drawn)	inactive
Cn1cc(CN[C@H]2C[C@H]3C(=O)NC[C@@H](CCC(=O)NCc4ccccc4)N3C2)c2ccccc21	inactive
CCc1nc(-c2c3n(c(=O)n(CC(=O)OC)c2=O)CCCC3)no1	inactive
O=C(c1n[nH]c2ccccc12)N1CC2CC(C1)[C@H]1CCCC(=O)N1C2 (stereo partly drawn)	inactive
COCc1nnc2n1CCC(NC(=O)Cn1nc(C(F)(F)F)cc1C)CC2 (stereo not drawn)	inactive
Cc1ccc(C(C(=O)O)N2CCC(C(=O)N3CCCC3)CC2)c(C)c1 (stereo not drawn)	inactive
O=C(NCCCn1ccnn1)c1cccc(S(=O)(=O)N2CCOCC2)c1	inactive
CC(=O)N1CCC(N2CC[C@H](c3nc4ccccc4s3)C2)CC1	inactive
N[C@H]1CN(C(=O)c2cccc(-n3cnnc3)c2)C[C@@H]1c1ccccc1	inactive
COCC1CN(Cc2c(C)n[nH]c2C)CC12CCNCC2 (stereo not drawn)	inactive
COc1ccc(Cn2c3c(c(=O)n2Cc2ccccc2)CCN(C(=O)CCc2cccnc2)C3)cc1	inactive
CCn1c(C(=O)OC)c(NC(C)=O)c2cc(NC(C)Cc3ccccc3OC)cnc21 (stereo not drawn)	inactive
COc1cccc(CN2CC(Oc3ccccc3C(=O)NC3CC3)C2)c1	inactive
CN(Cc1cc(C[C@@H]2C[C@H](NC(=O)C(C)(C)C)C2(C)C)no1)c1ccccc1	inactive
Cc1cc2nc3n(c(=O)c2n1CC(=O)NC1CCCCC1)CCCCC3	inactive
COCCN1CCCCCC(O)c2cc(C(=O)NCc3ccc(F)cc3)ccc21 (stereo not drawn)	inactive
O=C(CCn1ccn2nc3c(c2c1=O)CCCC3)N1CCSCC1	inactive

SMILES	outcome
CCN(C1CCOCC1)C1CN(C(=O)c2ccccn2)C1	inactive
CN1CC[C@H]2CN(C(=O)c3scc4c3OCCO4)C[C@@]2(C(=O)O)C1	inactive
Cc1cc(C(=O)N2CC[C@H](NS(=O)(=O)c3cn(C)cn3)C[C@H]2C(=O)N[C@H](Cc2c[nH]c3ccccc23)C(N)=O)n(C)n1	inactive
Cc1cccc(C(=O)N2CCCCCCN(C)C(=O)[C@@H]3CCC[C@@H]32)c1	inactive
CCN(CC)C(=O)[C@@H]1C[C@@H](NC(=O)c2ccn(CC)c(=O)c2)CN1C(C)=O	inactive
COC[C@@H]1CN(C(=O)Cc2c(C)noc2C)C[C@H]1c1ccccn1	inactive
O=C(NC1CCN(c2ccnc3ccnn23)C1)c1cc(F)ccc1Br (stereo not drawn)	inactive
COCC(=O)N[C@H]1C[C@@H](CO)N(Cc2scnc2C)C1	inactive
COc1ccc2cc(C3CN(C(=O)CNC(=O)C(C)C)CCO3)ccc2c1 (stereo not drawn)	inactive
COc1ccc(C(=O)Nc2ccc3c(c2)CN(CCc2ccccc2)C(=O)C(C)O3)cc1OC (stereo not drawn)	inactive
COc1ccc(-c2cn(C)c(=O)n3cc(CN4CCNC(=O)C4)nc23)cn1	inactive
CCCC(C)N1CC2(CCN(C(=O)c3cnn4c3CCCC4)CC2)OC1=O (stereo not drawn)	inactive
CCCN1CC2(CCN(Cc3nc(CCOC)no3)CC2)CC1C(=O)O (stereo not drawn)	inactive
O=C(Cc1ccsc1)Nc1ccc2c(N3CCCC3)ncnc2c1	inactive
CN(C)Cc1nnc(C2CC(NC(=O)Cc3noc4ccccc34)C2)n1C (stereo not drawn)	inactive
O=C1NC2(CCN(Cc3ccccc3C(F)(F)F)C2)COc2ccccc21 (stereo not drawn)	inactive
CN(C)C[C@@H]1CN(Cc2ccncc2)C[C@H]1NC(=O)Cc1ccsc1	inactive
COCc1ncc(C)n1C1CCCN(C(=O)CCCc2ccccc2)C1 (stereo not drawn)	inactive
O=C(CC1CCCC1)N1CCCC(c2nn[nH]n2)C1 (stereo not drawn)	inactive
O=C1c2ccccc2CN1C1CCN(Cc2cccc3ccccc23)CC1	inactive
COc1ccc(-c2ccccc2NC(=O)C2CCCN(CC=C(C)C)C2)cc1 (stereo not drawn)	inactive
O=C1NCCOCCN(S(=O)(=O)c2ccc3c(c2)CCC3)[C@@H]2CCCC[C@H]12	inactive
CC(=O)c1cc(C(=O)NCc2c(C)ncc3c2CCNC3)[nH]n1	inactive

SMILES	outcome
COc1ccc(C(=O)N2CCC([C@@H]3CNC[C@H]3CO)CC2)cc1	inactive
CNC(=O)[C@@H](C1CC1)N1CCC[C@H]1C(=O)NCc1cccnc1	inactive
COC(=O)NCC(=O)N1CC[C@@H]2[C@@H](CCC(=O)N2CCc2ccccc2)C1	inactive
CCn1c(CN2CCN(c3nc4ccccc4s3)CC2)nnc1C1CC(N)C1 (stereo not drawn)	inactive
CCn1cc(S(=O)(=O)NCC2Cn3cccc3C(=O)N2C)cn1 (stereo not drawn)	inactive
COc1ccc(CN2CCCC3(Cc4ccccc4CNC3=O)C2)c(OC)n1 (stereo not drawn)	inactive
Cc1cc(C)n(CCc2c(-c3ccccc3)ncn2C(C)CCCC(C)(C)O)n1 (stereo not drawn)	inactive
CCc1nc(-c2c3n(c(=O)n(CC(=O)NC4CCCC4)c2=O)CCCCC3)no1	inactive
CC(C)Cc1cc(CN2CCC(CO)(CN3CCCC3)CC2)[nH]n1	inactive
OC1(CN2CCC(c3nc(-c4ccccc4)no3)CC2)CNCCOC1 (stereo not drawn)	inactive
CCN1CC2(CCN(Cc3nc(COC)no3)CC2)CC(c2ccccc2)C1=O (stereo not drawn)	inactive
Cc1noc(C)c1CCCNC(=O)c1ccc(NC[C@H]2C[C@H]3C=C[C@H]2C32CC2)nc1	inactive
CN(C)c1cccc(C(=O)NC2CCN(c3cc(-c4cccs4)[nH]n3)C2)c1 (stereo not drawn)	inactive
COc1ccccc1-c1ccc(CN2CCCC(c3nc4ccc(C)cc4c(=O)[nH]3)C2)cc1 (stereo not drawn)	inactive
C[S+](=O)([O-])N1CCC(Cn2ccc3c(N4CCOCC4)nc(-c4cccc5[nH]ncc45)cc32)CC1	inactive
O=C(c1ccccn1)N1CCCC2(CNc3ccccc3[S+](=O)([O-])N2)C1 (stereo not drawn)	inactive
CN1CCCC(CN(C)C(=O)c2cc(-c3cnn(CCO)c3)nc3ccccc23)C1 (stereo not drawn)	inactive
Cc1cnc(C2CC2)n1C1CCCN(C(=O)c2ccoc2)C1 (stereo not drawn)	inactive
COc1ccc(C(=O)N2CCC3(CC2)OCC(C(=O)NC2CC2)N3C(=O)c2cccc(C)c2)cc1 (stereo not drawn)	inactive
Cc1ccsc1CN1CCc2nc(N3CCOCC3)[nH]c(=O)c2CC1	inactive
O=C1NC2(CCCN(Cc3cncs3)C2)COc2ccccc21 (stereo not drawn)	inactive
CCS(=O)(=O)Nc1ccc(C)n(CC(=O)NC2CCCCC2)c1=O	inactive
